The nature of assay [1]: qHTS assay to identify aromatase inhibitors - cell viability counter screen (AID 743084;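 further: cells stimulated with testosterone during compound exposure; nearly all actives have a fitted effect of over 55% in size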). (In general: In qHTS, concentration-response curves come from the screen itself.)
Assay [2] addresses Aryl hydrocarbon receptor (Homo sapiens) (UniProt P35869). The experiment in a line: qHTS assay to identify small molecule that activate the aryl hydrocarbon receptor (AhR) signaling pathway (AID 743085). Further: nearly all actives have a fitted effect of over 15% in size. Further: potency means the concentration at half of the fitted maximal effect.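 On activation: HG2L7.5c1 human HepG2 liver cells with stably integrated DRE-driven firefly reporter; series mostly up to about 70 µM.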 Summed up: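 HepG2 cells (HG2L7.5c1) stably carrying a firefly luciferase reporter driven by 20 dioxin responsive elements were exposed to compound for 24 h at 37C after a 5 h settling period; luminescence rise (ONE-Glo) indicated activation.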

Assay [3] can be described thus: qHTS assay to identify small molecule that activate the aryl hydrocarbon receptor (AhR) signaling pathway - cell viability counter screen (AID 743086).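 Further: HepG2 liver cells carrying the AhR DRE luciferase reporter; series mostly up to about 70 µM; nearly all actives have a fitted effect of over 45% in size.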 Summed up: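 HepG2-AhR-luc (HG2L7.5c1) cells, 4000/well, were preincubated 5 h at 37C, exposed to compound in qHTS format for 24 hr at 37C, then given CellTiter-Fluor for 30 min; viability was read as fluorescence in the reporter wells.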

The target of assay [4] is Peroxisome proliferator-activated receptor gamma (Homo sapiens) (UniProt P37231). Put plainly: qHTS assay to identify small molecule agonists of the peroxisome proliferator-activated receptor gamma (PPARg) signaling pathway (AID 743094; active means well fitted activation curve with a large enough effect in the signal ratio in the repeat runs, not every such curve was filed as active; the % refers to the signal ratio). Summed up:
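Following 5 h plating at 37C, PPARg-bla HEK293H cells receive compound or DMSO for 17 h; fluorescence intensity is recorded after LiveBLAzer B/G loading for 1 h at room temperature.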

The target is the same in assay [5]. The experiment in a line: qHTS assay to identify small molecule antagonists of the peroxisome proliferator-activated receptor gamma (PPARg) signaling pathway (AID 743191; calls by dose curve; further: series mostly up to about 63 µM; nearly all actives have a fitted effect of over 30% in size). Summed up: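 GeneBLAzer PPARg UAS-bla HEK293H cells carrying a UAS-driven beta-lactamase reporter were plated at 3000 cells/well, preincubated 5 h at 37C, then given compound for 17 h at 37C; LiveBLAzer B/G FRET substrate was read after 1 h at room temperature.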

A short description of assay [6]: qHTS assay for small molecule agonists of the antioxidant response element (ARE) signaling pathway (AID 743202; active means well fitted activation curve with a large enough effect in the signal ratio in the repeat runs, not every such curve was filed as active; the % refers to the signal ratio). Summed up: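 Compounds delivered in DMSO to ARE-bla HepG2 cells (2,000 cells/well, pre-incubated 5 h) and left 16 h at 37 C. LiveBLAzer B/G FRET substrate then added for 2 h at RT before fluorescence reading.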
The nature of assay [7]: qHTS assay for small molecule agonists of the antioxidant response element (ARE) signaling pathway - cell viability counter screen (AID 743203; calls by dose curve; further: nearly all actives have a fitted effect of over 55% in size). Summed up: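 Compounds in DMSO were pinned onto ARE-bla HepG2 cells plated 5 hrs earlier at 2,000 cells/well. Sixteen hours later at 37C/5% CO2, CellTiter-Glo was added and luminescence measured after 30 min at room temperature.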

Assay [8] can be described thus: qHTS assay for small molecule activators of the heat shock response signaling pathway - cell viability counter screen (AID 743209). Further: nearly all actives have a fitted effect of over 50% in size. Summed up: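 Counter screen for cytotoxicity in HeLa HSE-bla reporter cells. Treatment was 5 h at 37 C; viability was detected by luminescent ATP assay (CellTiter-Glo) in the same wells as the beta-lactamase read.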
The nature of assay [9]: qHTS assay for small molecule activators of the heat shock response signaling pathway (AID 743210; active means well fitted activation curve with a large enough effect in the signal ratio in the repeat runs, with a control signal flat, not every such curve was filed as active; the % refers to the signal ratio;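 further: HeLa cells with beta-lactamase reporter driven by heat shock elements; series mostly up to about 63 µM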). Summed up: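 Reporter gene assay: HeLa cells stably bearing an HSE-bla construct, compound treatment 5 h at 37 C, LiveBLAzer substrate 2.5 h at RT, fluorescence intensity.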
Assay [10] in a line: qHTS assay to identify small molecule agonists of the peroxisome proliferator-activated receptor delta (PPARd) signaling pathway - cell viability counter screen (AID 743211). Further: nearly all actives have a fitted effect of over 55% in size. Summed up:
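PPARd-bla HEK293H cells (UAS-beta-lactamase reporter) were treated with compounds for 17 h at 37 C. Viability was then read in the same wells by CellTiter-Glo luminescence after 30 min at room temperature.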

Assay [11] addresses Peroxisome proliferator-activated receptor delta (Homo sapiens) (UniProt Q03181). Put plainly: qHTS assay to identify small molecule antagonists of the peroxisome proliferator-activated receptor delta (PPARd) signaling pathway (AID 743215; active means well fitted inhibition curve with a large enough effect in the signal ratio in the repeat runs, not every such curve was filed as active; the % refers to the signal ratio;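 further: cells stimulated with agonist L165041 at 300 nM final during compound exposure; series mostly up to about 62 µM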). Summed up:
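With L165041 present at 300 nM final, compounds were incubated 17 h at 37 C on PPARd UAS-bla HEK293H cells. A FRET-based beta-lactamase substrate was then applied for 2 h at room temperature and fluorescence intensity recorded.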

A short description of assay [12]: qHTS assay to identify small molecule agonists of the farnesoid-X-receptor (FXR) signaling pathway - cell viability counter screen (AID 743218). Further: nearly all actives have a fitted effect of over 45% in size. Summed up: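 After 16 h at 37 C with test compounds, FXR-bla HEK 293T cells were given LiveBLAzer B/G substrate for 2 h at RT and then CellTiter-Glo; luminescence was taken after 30 min.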
Assay [13] in a line: qHTS assay to identify small molecule antagonists of the farnesoid-X-receptor (FXR) signaling pathway - cell viability counter screen (AID 743221; active means well fitted cell-killing curve with a large enough effect in the repeat runs, not every such curve was filed as active; further: nearly all actives have a fitted effect of over 50% in size). Summed up: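 FXR-UAS-bla HEK 293T cells were treated with test compounds plus chenodeoxycholic acid (50 uM final) for 16 h at 37 C. Cell viability in the same wells was then read as CellTiter-Glo luminescence after 30 min at room temperature.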

The target of assay [14] is Vitamin D3 receptor (Homo sapiens) (UniProt P11473). Put plainly: qHTS assay to identify small molecule agonists of the vitamin D receptor (VDR) signaling pathway (AID 743222; calls by dose curve). Summed up:
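VDR-bla cells were seeded, left 4 h, treated with compounds in DMSO for 16 h, incubated 2 h at RT with B/G FRET substrate, and read for fluorescence.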

Assay [15] addresses Peroxisome proliferator-activated receptor delta (Homo sapiens) (UniProt Q03181). The experiment in a line: qHTS assay to identify small molecule agonists of the peroxisome proliferator-activated receptor delta (PPARd) signaling pathway (AID 743212; calls by dose curve). Summed up:
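A PPARd-bla HEK293H line with beta-lactamase under an Upstream Activator Sequence is treated with compounds at 37 C. Substrate loading for 2 h at room temperature precedes the fluorescence measurement.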

Assay [16] is described as follows: qHTS assay to identify small molecule antagonists of the peroxisome proliferator-activated receptor delta (PPARd) signaling pathway - cell viability counter screen (AID 743213). Further: nearly all actives have a fitted effect of over 50% in size. Summed up:
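Luminescence from CellTiter-Glo, added after the bla read and incubated 30 min at room temperature, gives viability of HEK293H PPARd-bla cells exposed to compounds for 17 h at 37 C with 300 nM L165041.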

Assay [17] has as its target Vitamin D3 receptor (Homo sapiens) (UniProt P11473). The experiment in a line: qHTS assay to identify small molecule antagonists of the vitamin D receptor (VDR) signaling pathway (AID 743223; active means well fitted inhibition curve with a large enough effect in the signal ratio in the repeat runs, not every such curve was filed as active; the % refers to the signal ratio). Summed up: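 VDR-bla cells were plated, incubated 4 h at 37C, then given compound and 1alpha,25-dihydroxyvitamin D3 (3 nM final). After 16 h at 37C, LiveBLAzer B/G FRET substrate was added for 2 h at room temperature and fluorescence read.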

Assay [18] in a line: qHTS assay to identify small molecule antagonists of the peroxisome proliferator-activated receptor gamma (PPARg) signaling pathway - cell viability counter screen (AID 743194). Further: nearly all actives have a fitted effect of over 55% in size. Summed up:
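PPARg-UAS-bla HEK293H cells were plated, rested 5 h at 37 C, then treated with compounds plus rosiglitazone (50 nM final) for 17 h at 37 C; viability was then read by CellTiter-Glo luminescence after 30 min at room temperature.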

For assay [19], the target named is Bile acid receptor (Homo sapiens) (UniProt Q96RI1). The experiment in a line: qHTS assay to identify small molecule agonists of the farnesoid-X-receptor (FXR) signaling pathway (AID 743220; active means well fitted activation curve with a large enough effect in the signal ratio in the repeat runs, not every such curve was filed as active; the % refers to the signal ratio). Summed up:
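Beta-lactamase reporter under UAS control in GeneBLAzer FXR HEK 293T cells (5000/well) measured with LiveBLAzer FRET substrate after 2 h at room temperature. Compound exposure lasted 16 h at 37C.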

Assay [20] has the same target. Put plainly: qHTS assay to identify small molecule antagonists of the farnesoid-X-receptor (FXR) signaling pathway (AID 743217; active means well fitted inhibition curve with a large enough effect in the signal ratio in the repeat runs, not every such curve was filed as active; the % refers to the signal ratio). Summed up:
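In this cell-based antagonist screen, inhibition of CDCA-driven (50 uM final) UAS-beta-lactamase expression in HEK 293T cells was measured by FRET fluorescence following 16 h compound exposure at 37 °C.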

For nine molecules, Potency and outcome results are on record in PubChem BioAssay (Tox21).

Inconclusive results are not listed. A number with no mark means an inactive call. Activity calls are given as the source filed them. Unless noted, the call rests on the fitted dose curve; in most records, active means well fitted curve in the direction sought with a large enough effect in the repeat runs; inconclusive means weak or mixed curves; inactive means no such curve, though single readings can be large; an effect the other way counts as inactive or inconclusive.

Sequence of Vitamin D3 receptor (Homo sapiens) (P11473 whole entry, looked up): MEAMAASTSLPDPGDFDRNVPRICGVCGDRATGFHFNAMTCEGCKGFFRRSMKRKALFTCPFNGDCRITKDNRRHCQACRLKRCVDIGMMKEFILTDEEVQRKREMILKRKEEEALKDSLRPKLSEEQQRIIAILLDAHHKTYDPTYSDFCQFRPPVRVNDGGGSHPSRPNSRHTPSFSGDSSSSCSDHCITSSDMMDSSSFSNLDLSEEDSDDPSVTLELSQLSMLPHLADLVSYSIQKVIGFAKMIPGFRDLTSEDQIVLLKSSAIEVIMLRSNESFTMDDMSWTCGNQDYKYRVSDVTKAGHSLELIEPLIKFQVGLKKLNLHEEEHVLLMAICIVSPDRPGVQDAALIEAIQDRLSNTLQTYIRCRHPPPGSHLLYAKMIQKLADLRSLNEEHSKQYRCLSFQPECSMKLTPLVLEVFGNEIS
Sequence of Bile acid receptor (Homo sapiens) (Q96RI1 whole entry, looked up): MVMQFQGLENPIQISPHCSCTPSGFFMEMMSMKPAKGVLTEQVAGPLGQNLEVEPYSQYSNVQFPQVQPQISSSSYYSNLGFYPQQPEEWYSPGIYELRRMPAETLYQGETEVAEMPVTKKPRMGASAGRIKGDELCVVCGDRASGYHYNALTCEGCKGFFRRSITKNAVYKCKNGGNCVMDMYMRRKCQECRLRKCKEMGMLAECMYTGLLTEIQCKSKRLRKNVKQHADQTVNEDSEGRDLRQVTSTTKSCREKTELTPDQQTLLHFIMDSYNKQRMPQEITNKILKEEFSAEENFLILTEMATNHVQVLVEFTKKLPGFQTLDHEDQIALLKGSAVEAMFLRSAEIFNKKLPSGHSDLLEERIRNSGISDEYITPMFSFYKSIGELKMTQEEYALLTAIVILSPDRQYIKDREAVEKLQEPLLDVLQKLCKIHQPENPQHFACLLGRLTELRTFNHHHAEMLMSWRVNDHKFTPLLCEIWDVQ
Sequence of Peroxisome proliferator-activated receptor delta (Homo sapiens) (Q03181 whole entry, looked up): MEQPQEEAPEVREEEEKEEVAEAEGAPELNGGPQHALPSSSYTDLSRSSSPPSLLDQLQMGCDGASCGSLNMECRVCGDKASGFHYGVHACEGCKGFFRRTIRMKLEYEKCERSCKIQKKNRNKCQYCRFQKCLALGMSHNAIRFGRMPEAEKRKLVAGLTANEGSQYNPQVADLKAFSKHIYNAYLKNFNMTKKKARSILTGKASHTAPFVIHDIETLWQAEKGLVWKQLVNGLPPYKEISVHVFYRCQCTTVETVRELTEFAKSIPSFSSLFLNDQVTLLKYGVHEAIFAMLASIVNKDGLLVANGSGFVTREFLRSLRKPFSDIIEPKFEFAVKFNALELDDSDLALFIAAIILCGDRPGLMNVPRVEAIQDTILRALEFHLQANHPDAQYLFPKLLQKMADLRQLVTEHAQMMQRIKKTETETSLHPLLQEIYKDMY
Sequence of Aryl hydrocarbon receptor (Homo sapiens) (P35869 whole entry, looked up): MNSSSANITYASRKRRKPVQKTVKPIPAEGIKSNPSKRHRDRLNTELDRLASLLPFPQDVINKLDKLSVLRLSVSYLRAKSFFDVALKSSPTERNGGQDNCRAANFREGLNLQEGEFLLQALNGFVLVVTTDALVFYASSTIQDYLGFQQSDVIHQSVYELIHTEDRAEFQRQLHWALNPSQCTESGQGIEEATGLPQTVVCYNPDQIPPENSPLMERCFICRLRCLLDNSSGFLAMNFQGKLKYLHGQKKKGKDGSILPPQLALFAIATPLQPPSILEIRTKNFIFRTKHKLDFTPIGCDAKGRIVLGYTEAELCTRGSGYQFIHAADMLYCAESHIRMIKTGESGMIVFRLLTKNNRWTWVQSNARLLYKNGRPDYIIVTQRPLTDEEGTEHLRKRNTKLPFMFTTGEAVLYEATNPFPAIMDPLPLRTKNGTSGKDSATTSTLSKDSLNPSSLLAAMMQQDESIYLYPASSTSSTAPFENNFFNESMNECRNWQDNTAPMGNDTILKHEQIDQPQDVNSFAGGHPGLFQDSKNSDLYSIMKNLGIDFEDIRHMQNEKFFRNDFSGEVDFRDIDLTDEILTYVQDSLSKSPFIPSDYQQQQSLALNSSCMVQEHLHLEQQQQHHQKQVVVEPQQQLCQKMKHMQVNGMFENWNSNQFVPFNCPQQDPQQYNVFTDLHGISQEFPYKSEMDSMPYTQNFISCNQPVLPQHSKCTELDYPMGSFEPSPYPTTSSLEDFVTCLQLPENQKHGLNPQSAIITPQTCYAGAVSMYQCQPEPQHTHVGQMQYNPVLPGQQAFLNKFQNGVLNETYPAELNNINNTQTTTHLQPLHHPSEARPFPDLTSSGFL
Sequence of Peroxisome proliferator-activated receptor gamma (Homo sapiens) (P37231 whole entry, looked up): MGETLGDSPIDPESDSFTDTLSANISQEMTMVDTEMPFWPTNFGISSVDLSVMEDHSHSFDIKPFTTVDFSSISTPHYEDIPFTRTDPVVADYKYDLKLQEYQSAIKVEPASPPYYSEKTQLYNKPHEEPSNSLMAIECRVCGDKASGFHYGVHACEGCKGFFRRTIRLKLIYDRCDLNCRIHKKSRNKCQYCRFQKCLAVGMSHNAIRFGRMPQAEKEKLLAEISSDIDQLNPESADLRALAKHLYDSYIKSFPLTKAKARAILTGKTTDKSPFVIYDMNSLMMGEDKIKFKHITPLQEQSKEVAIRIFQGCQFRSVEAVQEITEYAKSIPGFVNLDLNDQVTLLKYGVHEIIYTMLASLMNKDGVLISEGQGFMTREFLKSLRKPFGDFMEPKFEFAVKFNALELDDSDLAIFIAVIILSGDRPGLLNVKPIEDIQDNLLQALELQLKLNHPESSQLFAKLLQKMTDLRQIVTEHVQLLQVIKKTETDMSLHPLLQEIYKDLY

As for `CC1(C)CC(=O)CC(C)(C)N1`, the Potency entry in assay [1], in assay [2], in [3], in [4], in assay [5] and in assay [6] was “inactive” throughout. The Potency result in [7], in assay [10], in assay [12] and in [13] was “inactive” in each case. For the same molecule, the molecule was called inactive in [8], in assay [9], in assay [11] and in assay [14].

Turning to `COC(=O)c1cc(Cl)ccc1[N+](=O)[O-]`, the Potency result in assay [1], in assay [2], in [3], in assay [4], in [5] and in assay [6] was “inactive” throughout. Also, the Potency result in assay [7], in assay [15], in [16], in [12] and in assay [13] was “inactive” in each case. The call in [8], in assay [9], in assay [11], in assay [14] and in [17] was inactive.

Regarding `CC(C)=CCC[C@H](C)CCO`, the Potency result in [1], in [2], in assay [3], in assay [4], in assay [18] and in assay [6] was “inactive” each time. In addition, the Potency entry in assay [7], in assay [10], in assay [16] and in assay [12] was “inactive” each time. In addition, the outcome in [8] and in [9] was inactive.

Take `CC(COc1ccccc1)NC(C)C(O)c1ccc(O)cc1` (configuration not stated): the Potency entry in assay [1], in assay [2], in assay [3], in assay [4], in [5] and in [18] was “inactive” throughout. Further, the Potency result in [7], in assay [10], in [15], in assay [12] and in [13] was “inactive” each time. For the same molecule, the molecule was classed as inactive in assay [8], in [11] and in assay [19].

Regarding `O=C1CCCN1CCO`, the Potency result in [1], in assay [2], in assay [3], in [4], in assay [5] and in [18] was “inactive” throughout. The Potency result in [7], in assay [10] and in assay [16] was “inactive” throughout. Also, the call in [8], in assay [11] and in [14] was inactive.

Turning to `O=C1c2ccccc2C(=O)C1c1ccc2ccccc2n1`, the Potency result in [1], in assay [3], in [4], in assay [5], in [18] and in assay [7] was “inactive” throughout. Further, the Potency entry in [15], in assay [16], in assay [12] and in [13] was “inactive” throughout. For the same molecule, in assay [2], the Potency was 10.8 µM (active). In addition, the molecule was called inactive in assay [8], in [9] and in assay [17].

For `CCCc1nc(C)c2c(=O)[nH]c(-c3cc(S(=O)(=O)N4CCN(CC)CC4)ccc3OCC)nn12`, the Potency result in assay [1], in assay [2], in assay [3], in [4], in assay [5] and in [7] was “inactive” throughout. In addition, the Potency result in assay [10], in assay [15], in assay [16], in assay [12] and in assay [13] was “inactive” throughout. For the same molecule, the call in [8], in [9], in assay [11], in assay [14] and in assay [17] was inactive.

In the case of `O=P(c1ccccc1)(c1ccccc1)c1ccccc1`, the Potency entry in assay [1], in [2], in assay [3], in assay [4], in assay [5] and in assay [7] was “inactive” throughout. Moreover, the Potency result in assay [10], in [16], in assay [12] and in assay [13] was “inactive” in each case. In addition, the outcome in assay [8], in assay [9], in [11], in assay [20], in assay [19] and in [14] was inactive. The outcome in [17] was inactive.

`CCC(CC)C(=O)O`: the Potency result in assay [1], in [2], in [3], in assay [4], in assay [18] and in assay [6] was “inactive” throughout. In addition, the Potency entry in assay [7], in assay [10], in assay [15], in assay [16], in assay [12] and in assay [13] was “inactive” throughout. Besides, the call in assay [8], in assay [9], in assay [11], in assay [14] and in assay [17] was inactive.
